Out of some 220,000 compounds screened, about 16,000 (7.3%) were called active. About 25% were inconclusive and are not listed. Calls follow the shape of the dose curve; as a rule, active = well fitted inhibition curve with a large enough effect (not every such curve was filed as active); inconclusive = small, poorly fitted or top-dose-only effect, or another doubt; inactive = no such curve, though single readings can be large or run the other way. Shown is part of a subset that was picked to be rich in actives.
Molecular target: Aldehyde dehydrogenase 1A1 (Homo sapiens) (UniProt P00352)
Sequence (P00352 whole entry, looked up): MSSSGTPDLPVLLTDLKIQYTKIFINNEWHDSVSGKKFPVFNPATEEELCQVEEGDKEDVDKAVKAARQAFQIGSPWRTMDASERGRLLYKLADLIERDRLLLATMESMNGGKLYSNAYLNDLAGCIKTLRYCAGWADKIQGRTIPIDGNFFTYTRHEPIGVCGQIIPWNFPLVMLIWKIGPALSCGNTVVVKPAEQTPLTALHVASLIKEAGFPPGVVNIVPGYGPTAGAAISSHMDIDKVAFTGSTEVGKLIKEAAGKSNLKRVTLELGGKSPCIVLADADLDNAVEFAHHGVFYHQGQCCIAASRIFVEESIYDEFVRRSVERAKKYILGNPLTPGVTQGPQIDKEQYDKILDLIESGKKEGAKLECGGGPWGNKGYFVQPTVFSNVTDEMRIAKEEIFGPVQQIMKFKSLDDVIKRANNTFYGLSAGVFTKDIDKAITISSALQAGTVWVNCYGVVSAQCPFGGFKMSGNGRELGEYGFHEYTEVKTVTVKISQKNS
Experiment: qHTS Assay for Inhibitors of Aldehyde Dehydrogenase 1 (ALDH1A1);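 as to activity, negative = inhibition: plate controls were no enzyme wells and a reference inhibitor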
Conditions: Purified ALDH1A1, NADH fluorescence, propionaldehyde substrate; series mostly up to 75.3 µM; activity, negative = inhibition: at the top concentration
Potency is read from the fitted curve at half-maximal effect.

Potency, inactive:
COc1cc(C2/C(=C(\O)c3ccc4c(c3)CC(C)O4)C(=O)C(=O)N2Cc2ccco2)ccc1O (stereo not given)
COC(=O)CN(C(=S)Nc1ccc(Cl)cc1)C1CC(=O)N(c2ccc(OC)cc2)C1=O (stereo not given)

Potency, active:
Cc1ccc(S(=O)(=O)N2CCCC2C(=O)NCc2ccco2)cc1 (stereo not given) 28.2 µM
CCOC(=O)N1CCN(Cc2nc3c(c(=O)n(C)c(=O)n3C)n2Cc2ccccc2)CC1 0.126 µM
CCCCN=C1C([N+](=O)[O-])=CC=C2C1=NC1(CCCCC1)N2O 1.41 µM
CCC(=O)Nc1cccc(NC(=O)CSc2nnnn2C2CCCC2)c1 12.6 µM
CC(C)C1N=C2c3ccccc3N=C(SCC(=O)c3ccc(O)c(O)c3)N2C1=O (stereo not given) 0.631 µM
Cc1cc(C=O)c(C)n1-c1ccc(NC2CCCCC2)c([N+](=O)[O-])c1 5.62 µM
O=C(O)/C=C/C(=O)Nc1ccc(F)cc1F 25.1 µM
CC(C)Oc1ccc(CC(=O)NNC(=S)Nc2ccc(Br)cc2)cc1 10 µM
c1ccc(C(c2ccccc2)N2CCN(Cc3nnnn3C3CCCCC3)CC2)cc1 7.94 µM
CCS(=O)(=O)c1ccc2oc(SCC(=O)N3c4ccccc4CC3C)nc2c1 (stereo not given) 28.2 µM
CN(C)S(=O)(=O)c1ccc(NC(=O)COC(=O)Cn2[nH]c(=O)c3ccccc3c2=O)cc1 28.2 µM
Cc1nc2ccccc2c2oc(C(=O)NCC3CCCO3)cc12 (stereo not given) 14.1 µM
S=C(Nc1ccc(Br)cc1Cl)NC1CCN(Cc2ccccc2)CC1 0.631 µM
O=C1CSC(=S)N1/N=C/c1ccc(O)c([N+](=O)[O-])c1 1.26 µM
CCCCCCC(=O)N(O)C1CC(=O)N(c2ccccc2)C1=O (stereo not given) 0.316 µM
O=C(CCCN1C(=O)C2C3C=CC(C3)C2C1=O)N1CCN(c2ccccc2)CC1 (stereo not given) 12.6 µM
COc1ccc(C(=O)CSc2nc(C)cc(C)n2)cc1[N+](=O)[O-] 2.24 µM
N#Cc1c(N)sc2c1CCN(C(=O)OCc1ccccc1)C2 10 µM
Cc1ccc(Oc2ccc(N)cc2)cc1 17.8 µM
O=C(CC1CCCCC1)Nc1c2c(nn1-c1ccc(F)cc1)CS(=O)(=O)C2 7.94 µM
COc1ccc(Br)cc1C(=O)NC(=S)Nc1cc(-c2nc3ccccc3[nH]2)ccc1C 12.6 µM
CCCCCC(=O)NC(=S)NNC(=O)c1ccc([N+](=O)[O-])cc1 14.1 µM
CCOc1c2ccc(C(=O)NCc3ccc(OC(F)(F)F)cc3)cc2nn1C 3.16 µM

activity, negative = inhibition, inactive:
O=C(Nc1cccc(C(F)(F)F)c1)c1cnccn1 4.04%
O=C(Cc1cc(=O)[nH][nH]1)N/N=C/c1ccccc1[N+](=O)[O-] 6.17%
O=C(c1cccc(F)c1)N1CCN(c2ccc([N+](=O)[O-])c3cccnc23)CC1 -6.77%
COc1ccc(C(=O)CSc2nccc(=O)[nH]2)cc1 -7.29%
CCCN(CC(=O)Nc1ccccc1C)C(=O)c1cc(=O)[nH]c2ccccc12 -3.3%
Cc1ccc(C(=O)NCC(=O)O)cc1S(=O)(=O)N1CCCCC1 2.98%
CCOCCCN(C(=O)Cn1nnc(-c2ccc(OC)c(OC)c2)n1)C(CC)C(=O)NC1CCCC1 (stereo not given) 1.58%
O=C1CC(c2c(F)cccc2Cl)C(n2cncn2)C(O)=C1C1NCCc2ccccc21 (stereo not given) 1.49%
Nc1ccccc1Sc1ccc(C(F)(F)F)cc1[N+](=O)[O-] 1.57%
Cc1nnc(SCC(=O)N2CCc3ccccc3C2)s1 -3.58%
O=C1CSC(c2cccc(F)c2)N1c1ccc(O)cc1 (stereo not given) -0.489%
COc1ccc2[nH]cc(CCNc3ncnc4ccc(-c5ccccc5CN(C)C)cc34)c2c1 7.41%
CC/C(O)=C1\C(=O)CC(C)(C)CC1=NCCc1nc2ccccc2[nH]1 5.21%
COc1ccc(C/C(N)=N/OC(=O)c2ccco2)cc1OC 5.69%
CC(C)n1c(CN2CCN(Cc3ccccc3)CC2)nc2ccccc21 -3.01%
CCCCN(CC)CCNC(=O)CCNC(=O)Cn1ccc2ccccc2c1=O 1.61%
CC1(C)Cc2cccc(OCC(=O)Nc3nccs3)c2O1 -3.74%
Cc1ccc(S(=O)(=O)N(CC(=O)NCCSC2CCCCC2)c2ccccc2F)cc1 -12.3%
COc1cccc(C(=O)Oc2cc(C)[nH]c(=O)c2[N+](=O)[O-])c1 10.8%
CCc1c(C)nc2c(OC)cccc2c1Cl 6.92%
CCSc1nc(C)c(CCOc2cccc(C)c2)c(=O)[nH]1 6.34%
COc1ccc(-c2[nH]ncc2CN(Cc2nccn2C)C(C)C)cc1F 8.75%
COc1ccccc1N(CC(=O)Nc1ccc(C(F)(F)F)cc1)S(C)(=O)=O 10.8%
COc1ccc(C(=O)C2CCCN(C(=O)c3cc4nc(C)cc(C)n4n3)C2)cc1F (stereo not given) 2.56%
CCCCN(C(=O)c1ccc(OC(F)(F)F)cc1)c1c(N)n(CCC)c(=O)[nH]c1=O -1.19%
O=C(Nc1ccnc(-c2ccncc2)n1)c1cccs1 6.7%
CC(=O)c1cc(C#N)c(N2CC(C)OC(C)C2)nc1C (stereo not given) -5.66%
N#Cc1ccc(CSc2nnc(-c3ccccn3)n2-c2ccc(Cl)cc2)cc1 -5.72%
CCN(CC)C(=O)CSc1nnc(-c2cnccn2)n1-c1ccc(C)cc1 5.34%
CC(=O)NC(NC(=S)Nc1c(C)n(C)n(-c2ccccc2)c1=O)C(Cl)(Cl)Cl (stereo not given) -0.126%
COC(=O)c1ccc(-c2noc(CN(Cc3ccccn3)CC3CCCO3)n2)cc1 (stereo not given) -7.57%
CN(C)c1ccnc(Nc2ccc(F)cc2)c1C#N -6.59%
O=C1CS(=O)CN1c1ccc(Oc2ccccc2)cc1 (stereo not given) 7.4%
O=C(CCC1CCCN(C(=O)Cc2ccc(F)cc2)C1)N1CCN(c2ccccn2)CC1 (stereo not given) -10.9%
CCN(CC(=O)NC1CCS(=O)(=O)C1)S(=O)(=O)c1ccccc1 (stereo not given) -13.3%
CCN(CC(=O)NCCc1ccccc1)S(=O)(=O)c1ccc(C)cc1 -5.82%
O=C(N/N=C/c1cccc([N+](=O)[O-])c1)C1CC(=O)N(c2ccc(Br)cc2)C1 (stereo not given) 4.53%
C=CCNC(=O)/C(=C\c1cccc([N+](=O)[O-])c1)NC(=O)c1ccccc1 -7.06%
N/C(=N\OC(=O)CCc1ccccc1)c1cccnc1 23.2%
COC(=O)c1ccc(NC(=O)c2cc(Cl)ccc2OC)cc1 -8.51%
CCC(=O)c1ccc(N2CCN(C(=O)c3cc([N+](=O)[O-])ccc3F)CC2)c(F)c1 -10.1%
O=C(Cn1cnc2c(nnn2-c2ccccc2)c1=O)N1CCC(Cc2ccccc2)CC1 5.85%
Fc1ccc(CNCc2ccc(Br)cc2)cc1 5.3%
O=C(NCc1ccc2c(c1)OCO2)c1ccc(Cl)s1 11.5%
COc1cccc(C(=O)N2CCCC(CCC(=O)NCc3ccc(F)c(F)c3)C2)c1 (stereo not given) -7.32%
CCC1(C(=O)c2ccccc2)C(c2cccc([N+](=O)[O-])c2)C1(C(=O)OC)C(=O)OC (stereo not given) 16%
CCn1c(=O)cc(SCC(=O)NCc2ccc3c(c2)OCO3)c2ccccc21 4.8%
CC(C)N(C(=O)c1ccc(-c2ccccc2F)cc1)C(C)C -6.51%
COc1ccc(-n2nnnc2SCC(=O)Nc2ccccc2)cc1 3.98%
FC(F)(F)c1ccnc(Oc2ccc(C3=NCCS3)cc2)c1 -6.21%
Cc1onc(C(=O)NN)c1-c1csc(COc2ccccc2)n1 -6.06%
Cc1ccc(-c2noc(CSc3nnc(-c4cccs4)n3C)n2)cc1 -10.9%
CC(NC(=O)COC(=O)c1ccc2c(c1)OCO2)c1ccccc1 (stereo not given) -4.82%
CCn1c(COc2c(C)cccc2C)nnc1SCc1nc2ccccc2c(=O)[nH]1 1.86%
O=S(=O)(c1ccccc1)c1nc(-c2ccccc2F)oc1NCc1cccnc1 -11.8%
COCc1cc(=O)[nH]c(-c2ccc(C(F)(F)F)cc2)n1 0.201%
CCO[C@H]1OC(C(=O)N2CCN(Cc3ccccc3)CC2)=C[C@@H](c2cn(C(C)=O)c3ccccc23)[C@@H]1CCCO -8.23%
O=C(Nc1ccn(Cc2ccccc2)n1)c1n[nH]c([N+](=O)[O-])c1Cl -1.46%
C/C(=N\NC(=O)c1cccc(N2CCCC2=O)c1)c1ccc(N)cc1 -7.57%
C=CCn1c(CC(=O)Nc2cccc(OC)c2)nnc1SCC(=O)NC1CCCCC1 -4.3%
Cc1ccc(C(=O)CS(C)(=O)=O)cc1 -3.97%
COc1ccc(C)cc1NC(=O)CCS(=O)(=O)c1cccc2nonc12 -4.87%
O=c1[nH][nH]c(=O)c2cc(N3CCCC3)ccc12 -1.14%
Cc1cc(Cl)ccc1OCCCC(=O)NCc1ccccn1 5.45%
O=C(C1CCN(S(=O)(=O)c2ccc(Br)s2)CC1)N1CCN(C2CCCCC2)CC1 -12.8%
O=[N+]([O-])c1ccc2oc(-c3cccc(O)c3)nc2c1 3.55%
Cc1ccnc(NC(=O)c2ccoc2C)c1 7.63%
Cc1cc2nc(C)n(CCCNC(=O)Nc3ccccc3)c2cc1C 3.27%
CC(C)(C)NC(=O)CN(C(=O)c1csnn1)c1ccccc1-c1ccccc1 3.31%
Cn1c(CNc2nc(-c3ccccc3)cs2)nnc1SCC(=O)c1ccccc1 -7.61%
Cc1ccc(C(=O)NCCNC(=O)c2ccccc2)cc1 2.28%
O=[N+]([O-])c1ccccc1NCc1ccccc1Cl -2.06%
Nc1nc(SCC(=O)N2CCN(S(=O)(=O)c3ccc(Cl)cc3)CC2)n[nH]1 -13.4%
COc1ccc(S(=O)(=O)N2CCOCC2)cc1NC(=O)CSc1ncnc2ccccc12 1.11%
CC1(C)C(=O)Nc2ccccc2N1C(=O)COC(=O)Cn1cnc2ccccc2c1=O -2.55%
C[C@H]1Cc2c(COc3ccccc3)nc3c(c2CO1)CN(C(=O)NCc1ccco1)CC3 -1.72% [at 13.5 µM]
CCOC(=O)CNC(=O)/C(=C\c1ccc(F)cc1)NC(=O)c1ccccc1 16.3%
Cc1ccc(N=Nc2c(C)[nH]n(-c3ccccc3)c2=O)cc1 -5.84%
O=C(Nc1ccc(Br)cn1)c1ccc([N+](=O)[O-])o1 -5%
CCOC(=O)C1=C(CN2CCc3ccccc32)NC(=O)NC1c1cccc([N+](=O)[O-])c1 (stereo not given) -7.14%

Reference: PubChem BioAssay AID1030 (National Center for Advancing Translational Sciences (NCATS), 2008)
